The entries come from a sample that favours hits as a whole.
CBX7 AlphaScr = CBX7 chromodomain binding inhibitors, primary screen, biochemical, AlphaScreen; Chromobox protein homolog 7 (Homo sapiens), O95931; 66,000 tested, 1.1% active; AID 1224903, 2016; AlphaScreen His6-CBX7 / biotin-H3K27me3 peptide binding; active compounds read low; normalised signal (fraction of DMSO) (concentration not given with the values); in the data active = normalised signal below about 0.5
Target sequence (O95931 whole entry, looked up): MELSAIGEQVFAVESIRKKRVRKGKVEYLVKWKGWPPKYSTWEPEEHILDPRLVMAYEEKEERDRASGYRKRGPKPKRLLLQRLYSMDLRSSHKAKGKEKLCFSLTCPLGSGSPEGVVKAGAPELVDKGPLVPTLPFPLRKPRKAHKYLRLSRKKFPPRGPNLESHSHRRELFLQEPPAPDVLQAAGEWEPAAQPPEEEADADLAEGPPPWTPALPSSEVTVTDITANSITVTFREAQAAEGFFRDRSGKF
* hit, by the source's call.

SMILES | CBX7 AlphaScr
c1ccc(-c2nc(-c3ccc4c(c3)OCO4)[nH]c2-c2cccc3ccccc23)cc1 | 0.79
COC(=O)c1c(NC(=O)C(C)Oc2ccc(Cl)c(C)c2)sc2c1CCCC2 (stereo not given) | 0.96
O=C(Nc1ccc(Cc2ccncc2)cc1)C12CC3CC(CC(C3)C1)C2 | 0.96
O=C(CN1C(=O)COc2ccc(S(=O)(=O)N3CCCC3)cc21)NC1CCCCCC1 | 1.1
Cc1ccc(-c2nn(C)c(=O)c3ccccc23)cc1S(=O)(=O)NCc1ccccc1 | 0.93
O=C(NCCC1=CCCCC1)c1nnc(Cc2ccc(F)cc2)o1 | 1
COc1ccc(NC(=O)C2CC(c3cccc(OC)c3OC)=NO2)cc1OC (stereo not given) | 1
CCOC(=O)N1CCC(Nc2c(NCc3ccc(C)cc3)c(=O)c2=O)CC1 | 1
CCOC(=O)c1cnc2ccc(C)cc2c1Nc1ccc(N(C)C)cc1 | 0.38*
Cc1cccc(NC(=O)CSc2nccn2-c2cccc(Cl)c2)c1C | 0.47*
COc1ccc(NC(CNS(=O)(=O)c2ccccc2)c2ccccc2)cc1 (stereo not given) | 0.29*
O=C(NC1CCCCC1)C1c2ccccc2C(=O)N1Cc1ccccc1 (stereo not given) | 1
COC(=O)c1c[nH]n2c(NC3CCC(C)CC3)c(-c3ccc(OC(C)C)c(OC)c3)nc12 (stereo not given) | 0.12*
COc1ccc(-c2nc(-c3cccs3)[nH]c2-c2ccccc2)cc1OC | 0.89
CCC(=O)Nc1nc(C)c(-c2csc(Nc3cc(OC)ccc3OC)n2)s1 | 0.5*
CCOc1ccc(S(=O)(=O)c2cn(Cc3cccc(Cl)c3)c3ccc(OC)cc3c2=O)cc1 | 0.95
CC(C)c1nc2ccc(-c3nc4ccccc4o3)cc2[nH]1 | 0.92
COCCCNC(=O)c1cn(C2CCCC2)c(=O)c2c1c1ccccc1n2C | 1
Cc1ccc2c(C)nc(Nc3nc(C)c(C)c(=O)[nH]3)nc2c1 | 1.1
COc1ccc(CCNC(=O)Cc2ccc(NC3=NC4CS(=O)(=O)CC4S3)cc2)cc1OC (stereo not given) | 0.95
Cc1ccc(OCCn2cnc3cc(C)c(C)cc32)cc1 | 0.77
COC(=O)c1ccc(NC(=O)c2c(-c3ccccc3Cl)noc2C)cc1 | 1
CC(=O)Nc1nc(-c2ccc(Oc3ccccc3)cc2)cs1 | 0.92
COCc1cc(=O)[nH]c(Nc2nc(C)c3ccccc3n2)n1 | 1
COc1ccccc1NC(=O)Cn1cnc2sc(C)c(S(=O)(=O)N3CCC(C)CC3)c2c1=O | 1.2
SMILES | CBX7 AlphaScr
CCOc1ccc(CCNC(=O)N(c2ccccc2)c2ccccc2)cc1OCC | 0.78
CC1CCN(S(=O)(=O)c2ccc3[nH]c(=O)cc(C(=O)NCCCN4CCCC4)c3c2)CC1 | 0.89
COc1cccc(C(=O)N2CC(=O)Nc3ccc(Cl)cc3C2c2ccccc2)c1OC (stereo not given) | 1.1
CC(=O)N1CCC(N(C(=O)Nc2ccc(C)c(C)c2)C2CCCCCC2)CC1 | 1.1
CC(C(=O)NCc1ccccn1)N1C(=O)COc2ccc(Cl)cc21 (stereo not given) | 0.82
COc1cccc(OC)c1C(=O)Nc1ccc(S(=O)(=O)Nc2nccs2)cc1 | 1
O=C(NCCc1ccccc1)c1cnn(-c2ccccc2)c1-n1cccc1 | 1
O=C(Nc1nc(-c2ccccn2)cs1)c1ccc(S(=O)(=O)N2CCOCC2)cc1 | 0*
COc1ccc(OC)c(NC2c3ccccc3C(=O)N2c2ccc(Cl)cn2)c1 (stereo not given) | 0.34*
O=C1CC(NCCc2ccccn2)C(=O)N1c1ccc(Cl)cc1 (stereo not given) | 0.17*
O=C(NCCc1ccc(Cl)cc1)c1ccc(CNS(=O)(=O)c2ccc(F)cc2)cc1 | 1
Cc1ccc(Nc2c(-c3ccc(Cl)cc3)nc3cc(C)ccn23)cc1 | 1
O=C(Nc1nc(-c2ccncc2)cs1)c1ccc(S(=O)(=O)N2CCCCCC2)cc1 | 1
CCOC(=O)c1cnc2c(OC)cccc2c1N1CCC(C)CC1 | 0.65
COc1ccc(-c2[nH]ncc2-c2ccc(Br)cc2)c(O)c1 | 0.6
COc1cc(Cl)c(C)cc1NC1c2ccccc2C(=O)N1c1cc(C)ccn1 (stereo not given) | 0.86
O=C(NC1CCN(Cc2ccccc2)CC1)c1cccc(NC2=NC3CS(=O)(=O)CC3S2)c1 (stereo not given) | 1.1
CCCCN(CCCC)S(=O)(=O)c1ccc2[nH]c(=O)cc(C(=O)NCc3ccccc3)c2c1 | 1
Cc1ccn2c(NC(=O)c3ccc(F)cc3)c(-c3ccc(F)cc3)nc2c1 | 1.1
Cc1ccc(C(=O)N(Cc2nc(-c3ccccc3)no2)C(C)C)cc1Cl | 1
Cc1ccc(OCc2nc(C#N)c(N3CCCCCC3)o2)cc1 | 0.4*
NC(=O)c1cc(-c2ccc(Br)cc2)no1 | 0.78
COc1ccc(-c2nc(-c3cccc(F)c3)[nH]c2-c2ccc(OC)cc2)cc1 | 0.58
CC1CC(C)CN(CCCNC(=O)C2CCN(C(=O)c3cc4sccc4n3C)CC2)C1 (stereo not given) | 1
CCN(CCCNC(=O)Cc1cn(C)c2ccccc12)c1ccccc1 | 0.5*
SMILES | CBX7 AlphaScr
O=C(CS(=O)(=O)c1nc(-c2ccccc2)cn1-c1ccc(Cl)cc1)Nc1ccccc1 | 0.86
O=C(CSCc1cnn(-c2ccccc2)c1-n1cccc1)NCc1ccccc1Cl | 1
CCc1ccc(C2CC(c3ccccc3C)n3ncnc3N2)cc1 (stereo not given) | 0.51
CCc1ccccc1NC(=O)Cn1c(SCc2ccccc2F)nc2ccncc21 | 1
Cc1ccc(NCC(O)Cn2c3c(c4cc(C)ccc42)CCCC3)c(C)c1 (stereo not given) | 0.47*
CCOC(=O)C1CCN(C(=O)CCc2c(C)nc3c(c(C)nn3-c3ccc(C)cc3)c2C)CC1 | 0.9
CCC(=O)N1CCc2cc(S(=O)(=O)NC(C(=O)NCCc3ccc(Cl)cc3)C(C)C)ccc21 (stereo not given) | 1.1
COc1ccc(Br)cc1CNC(=O)Cc1cn(C)c2ccccc12 | 0.91
COc1ccc(CNC(=O)C2CC(=O)N(c3ccc(OCC(=O)Nc4ccc(C)cc4)cc3)C2)cc1 (stereo not given) | 0.9
O=C(Cn1ncc2c1-c1ccccc1OC2)N1CCOCC1 | 1.1
CCCCSc1oc(-c2ccc(F)cc2)nc1S(=O)(=O)c1ccc(F)cc1 | 1.1
COc1ccc(Nc2nc(N3CCCC3)c3ccccc3n2)cc1 | 0.49*
O=C(CCn1nc(-c2ccccc2)ccc1=O)NCCc1ccc(Cl)cc1 | 1
Cc1ccnc(Nc2nc(-c3ccc(C(C)C)cc3)cs2)c1 | 0.87
COc1cc(Nc2nc(-c3ccc(CC(C)C)cc3)cs2)c(OC)cc1Cl | 0.48*
COc1cccc(Nc2nc(-c3ccc(OC)c(Br)c3)cs2)c1 | 0.7
C=CCN(CC=C)S(=O)(=O)c1ccc(C(=O)Nc2nnc(-c3cc(OC)cc(OC)c3)o2)cc1 | 0.94
CC(C)(c1ccccc1)c1ccc(OCCN2CCOCC2)cc1 | 0.3*
COc1ccc(-c2nc(-c3ccc(C)cc3)[nH]c2-c2ccc(OC)cc2)cc1 | 0.7
CCOC(=O)N1CCc2c(sc(NCc3ccncc3)c2C(=O)Nc2cc(OC)ccc2OC)C1 | 0.72
COCCOc1cc([N+](=O)[O-])cc2c1C(=O)Nc1ccccc1O2 | 0.65
COc1ccc(C(=O)Cn2cnc3c(C#N)c4n(c3c2=O)CCCCC4)cc1 | 0.89
CCOc1ccc(CCNC(=O)c2cc(Nc3ccc(OC)cc3)nc3ccccc23)cc1OCC | 1.5
CC1CC(C)CN(S(=O)(=O)c2ccc(C(=O)Nc3nc(-c4ccncc4)cs3)cc2)C1 (stereo not given) | 1
Cc1cc(C)n(-c2nc3ccccc3nc2Nc2ccc(N(C)C)cc2)n1 | 0.22*

Screening data deposited in PubChem BioAssay by Bradner/Qi Labs at DFCI.
